Holding throughout (experiment): NCI-60 one-dose screen, 48 h (100 = growth as untreated, 0 = no growth, -100 = all killed)
Common to all, as to settings: 10 µM unless noted

Experiment [1] relates to NCI-H23 lung.
The subject of experiment [2] is NCI-H226 lung.
The subject of experiment [3] is HOP-62 NSCLC.
For experiment [4], the system named is HOP-92 NSCLC.
Experiment [5] concerns NCI-H522 lung.
Experiment [6] relates to A549/ATCC NSCLC.
The test system of experiment [7] is 786-0 renal.
Experiment [8] concerns COLO 205 colon.
The test system of experiment [9] is DU-145 prostate.
Experiment [10] concerns K-562 leukemia.
Experiment [11] deals with MALME-3M melanoma.
In experiment [12] the test system is MDA-MB-231 breast.
Experiment [13] relates to RXF 393 renal.
The test system of experiment [14] is SF-268 CNS.
The test system of experiment [15] is SF-295 CNS.
For experiment [16], the system named is SF-539 CNS.
The subject of experiment [17] is UACC-257 melanoma.
Experiment [18] concerns M14 melanoma.
For experiment [19], the system named is NCI-H460 lung.
Experiment [20] has as its system NCI-H322M lung.

Several values for one entry are separate records, joined by “and”; a condition that tells them apart may be missing. Equal entries are not always repeated. About 83,000 compounds went through this panel and 20% of them were active in at least one assay; those are over-represented in the sample as a whole.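 96-well plates, one dose, 48 hours. Percent growth reported; active if below 10.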 Activity calls are given as the source filed them.

Turning to `O=C1c2ccccc2CN1c1ccccc1`, the growth in experiment [1] is 94.2% (inactive); in [2], 98.8% (inactive); in [3], 107% (inactive); in experiment [4], 104% (inactive); in [5] it was 74.7% (inactive); in experiment [6], 91.4% (inactive). For the same compound, the growth in experiment [7] is 94.7% (inactive); in experiment [8], 105% (inactive); in experiment [9], 115% (inactive); in experiment [10], 94.2% (inactive); in [11], 118% (inactive); in experiment [12], 95.4% (inactive). In addition, the growth was 105% (inactive) in [13]; 107% (inactive) in [14]; 104% (inactive) in [15]; 102% (inactive) in [16]; 103% (inactive) in experiment [17]; 100% (inactive) in experiment [18].
Regarding `NCCCCCC(=O)O`, the growth in experiment [1] is 97.6% (inactive) and 104% (inactive) and 92.2% (inactive); in experiment [2], 101% (inactive) [middle of 4 runs]; in [3], 99.7% (inactive) and 105% (inactive) and 97.7% (inactive); in [4] it was 97.2% (inactive) and 90.1% (inactive); in experiment [5], 100% (inactive) [middle of 4 runs]; in [6], 94.1% (inactive) and 100% (inactive) and 99.7% (inactive). The growth in experiment [7] is 107% (inactive) [middle of 4 runs]; in experiment [8], 114% (inactive) and 104% (inactive) and 95.2% (inactive); in [9], 124% (inactive) [middle of 4 runs]; in experiment [10] it was 112% (inactive) [middle of 4 runs]; in [12], 112% (inactive) and 105% (inactive) and 109% (inactive); in experiment [13], 110% (inactive) and 113% (inactive) and 127% (inactive). The growth was 104% (inactive) [middle of 4 runs] in experiment [15]; 101% (inactive) [middle of 4 runs] in [16]; 102% (inactive) and 96.4% (inactive) and 105% (inactive) in experiment [17]; 106% (inactive) [middle of 4 runs] in experiment [18].
On to `O=C(O)c1cc(=O)[nH]c(=O)[nH]1`, for which the growth in experiment [1] is 104% (inactive) and 4.68% (active); in experiment [2], 102% (inactive) and 95% (inactive); in [3] it was 115% (inactive) and 107% (inactive); in [19], 111% (inactive) and 91.4% (inactive); in experiment [5], 89.7% (inactive) and 18.9% (inactive); in [6], 98.3% (inactive). For the same compound, the growth was 96.5% (inactive) and 103% (inactive) in [7]; 99.6% (inactive) and 89.3% (inactive) in [8]; 116% (inactive) and 104% (inactive) in experiment [9]; 106% (inactive) and 115% (inactive) in experiment [10]; 89.1% (inactive) and 116% (inactive) in experiment [11]; 97.2% (inactive) and 96.3% (inactive) in experiment [12]. For the same compound, the growth in [13] was 118% (inactive); in [14], 112% (inactive) and 100% (inactive); in [15], 101% (inactive) and 124% (inactive); in [16] it was 104% (inactive) and 80.5% (inactive); in [17], 103% (inactive); in experiment [18], 102% (inactive) and 111% (inactive).
With `CCCC(=O)OCC(COC(=O)CCC)OC(=O)CCC`, the growth is 104% (inactive) in [1]; 94.5% (inactive) in experiment [2]; 98.6% (inactive) in experiment [3]; 101% (inactive) in [19]; 87.3% (inactive) in experiment [4]; 99.1% (inactive) in [5]. Also, the growth in experiment [6] is 94.9% (inactive); in experiment [7], 102% (inactive); in experiment [8] it was 111% (inactive); in experiment [9] it was 111% (inactive); in experiment [10], 97.7% (inactive); in experiment [11] it was 107% (inactive). For the same compound, the growth is 109% (inactive) in [12]; 110% (inactive) in experiment [13]; 104% (inactive) in experiment [14]; 99.9% (inactive) in [15]; 103% (inactive) in [16]; 95.5% (inactive) in experiment [17]. Moreover, the growth in experiment [18] was 102% (inactive).
Consider `C=CCN1C(=O)c2ccccc2C1=O`, for which the growth in experiment [1] is 103% (inactive); in experiment [2], 101% (inactive); in [3], 104% (inactive); in experiment [19], 101% (inactive); in [4], 80.9% (inactive); in experiment [5], 86% (inactive). For the same compound, the growth in experiment [6] was 100% (inactive); in experiment [7] it was 103% (inactive); in [8], 98.4% (inactive); in experiment [9], 107% (inactive); in experiment [10] it was 106% (inactive); in experiment [11] it was 120% (inactive). For the same compound, the growth in experiment [12] was 106% (inactive); in [13], 104% (inactive); in experiment [14], 106% (inactive); in experiment [15], 109% (inactive); in experiment [16], 95.3% (inactive); in [17] it was 102% (inactive). Moreover, in [18], the growth is 99.9% (inactive).
In the case of `Nc1nc(=S)c2[nH]cnc2[nH]1`, the growth in experiment [1] is 17.6% (inactive) and 161% (inactive); in [2], 39% (inactive) and 37.4% (inactive); in experiment [20] it was 39.2% (inactive) and 85.7% (inactive); in experiment [3] it was 16.5% (inactive) and 18% (inactive); in [4], -2.57% (active); in [5], -4.74% (active) and 7.57% (active). The growth in [6] was 31.7% (inactive) and 2.46% (active); in experiment [7], 17.2% (inactive) and 9.97% (active); in [8], -27.5% (active) and 7.45% (active); in [9], 21.3% (inactive) and 21% (inactive); in experiment [10] it was 9.77% (active) and -2.79% (active); in experiment [11], 21.6% (inactive) and 35.7% (inactive). The growth was 32.9% (inactive) and 29.4% (inactive) in [12]; 5.3% (active) and -2.73% (active) in experiment [13]; 17.8% (inactive) and 26.3% (inactive) in experiment [14]; 25.6% (inactive) and 19% (inactive) in experiment [15]; 7.88% (active) in [16]; 41.4% (inactive) and 24.2% (inactive) in experiment [17]. Besides, the growth in experiment [18] was 5.54% (active).
Turning to `CC(C)(C)C1CCC(=NO)CC1` (stereo not drawn), the growth in experiment [1] is 95.5% (inactive); in [2], 99.9% (inactive); in experiment [3] it was 95.9% (inactive); in [19], 99.6% (inactive); in [4], 71.4% (inactive); in experiment [5] it was 92.5% (inactive). Moreover, the growth in experiment [6] is 91.6% (inactive); in experiment [7], 94.5% (inactive); in [8], 117% (inactive); in [9] it was 112% (inactive); in [10], 128% (inactive); in experiment [11] it was 103% (inactive). The growth was 104% (inactive) in experiment [12]; 90.6% (inactive) in experiment [13]; 109% (inactive) in experiment [14]; 98.3% (inactive) in [15]; 96.2% (inactive) in experiment [16]; 76.4% (inactive) in experiment [17]. For the same compound, in experiment [18], the growth is 100% (inactive).

(Values after PubChem BioAssay (NCI).)
